The list is not random: actives were taken first. Their share in the collection is about 2.3%.
BRCT PPI green: qHTS Assay for Inhibitors of BRCT-Phosphoprotein Interaction (Green Fluorophore); Breast cancer type 1 susceptibility protein (Homo sapiens), P38398; BRCA1 BRCT-phosphopeptide binding, green fluorescence polarization; Potency, µM (doses to about 76.9 µM), actives largely listed as inhibitors; 75,000 compounds, 0.05% hits; AID 875, 2007
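Fluorescence polarization: His-tagged BRCT (~35 kDa BRCA1 C-terminus, 250 nM) bound to 100 nM fluorescein-labeled phosphorylated 10-aa BACH1 peptide, pH 7.3 phosphate buffer with DTT and Tween 20. Compounds incubated 12 min at room temperature; inhibition read as lowered polarization.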
YjeE inh: qHTS Assay for Inhibitors of YjeE | purified YjeE enzyme, qHTS inhibition assay | Potency, µM | 71,000 compounds, 0.05% hits
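Purified YjeE (10 uM) with BODIPY Texas Red-labeled ADP probe (2 uM); compounds pin-transferred, 15 min at room temperature. Binding inhibition read as decreased fluorescence polarization; ADP titration as control.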
DNA Pol III inh: qHTS Assay for Inhibitors of DNA Polymerase III Holoenzyme System | AID 603, 2007 | Potency, µM (top dose mostly 57.1 µM) | reconstituted DNA polymerase III holoenzyme replication, biochemical | 71,000 compounds, 0.25% hits
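Reconstituted *E. coli* holoenzyme (0.35 nM Pol III, 1 nM beta, 154 nM SSB, 2 nM primase) was preincubated with compound for 15 min at RT. Synthesis on 1.4 nM ssM13Gori ran 35 min, then was stopped with PicoGreen/EDTA and read as dsDNA fluorescence.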
Hsp90 Hop PPI: qHTS Assay for Disrupters of an Hsp90 Co-Chaperone Interaction; Potency, µM (titrated, usually from 57 µM); AlphaScreen TPR2A-His6 binding biotin-Hsp90 C-terminal peptide; 71,000 compounds, 0.44% hits; active = well fitted curve in either direction with a large enough effect; inconclusive = small, poorly fitted or top-dose-only effect, or another doubt
Tau fil binding: qHTS Assay for Tau Filament Binding | Microtubule-associated protein tau (Homo sapiens), P10636 | recombinant tau filaments, thioflavin S fluorescence, 15 h; filaments grown with octadecylsulfate alongside compound | Potency, µM (highest dose often 57.1 µM) | 71,000 compounds, 2% hits | AID 596, 2007;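 also: actives lower thioflavin S fluorescence by blocking filaments or displacing dye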
Target sequence (P10636 whole entry, looked up): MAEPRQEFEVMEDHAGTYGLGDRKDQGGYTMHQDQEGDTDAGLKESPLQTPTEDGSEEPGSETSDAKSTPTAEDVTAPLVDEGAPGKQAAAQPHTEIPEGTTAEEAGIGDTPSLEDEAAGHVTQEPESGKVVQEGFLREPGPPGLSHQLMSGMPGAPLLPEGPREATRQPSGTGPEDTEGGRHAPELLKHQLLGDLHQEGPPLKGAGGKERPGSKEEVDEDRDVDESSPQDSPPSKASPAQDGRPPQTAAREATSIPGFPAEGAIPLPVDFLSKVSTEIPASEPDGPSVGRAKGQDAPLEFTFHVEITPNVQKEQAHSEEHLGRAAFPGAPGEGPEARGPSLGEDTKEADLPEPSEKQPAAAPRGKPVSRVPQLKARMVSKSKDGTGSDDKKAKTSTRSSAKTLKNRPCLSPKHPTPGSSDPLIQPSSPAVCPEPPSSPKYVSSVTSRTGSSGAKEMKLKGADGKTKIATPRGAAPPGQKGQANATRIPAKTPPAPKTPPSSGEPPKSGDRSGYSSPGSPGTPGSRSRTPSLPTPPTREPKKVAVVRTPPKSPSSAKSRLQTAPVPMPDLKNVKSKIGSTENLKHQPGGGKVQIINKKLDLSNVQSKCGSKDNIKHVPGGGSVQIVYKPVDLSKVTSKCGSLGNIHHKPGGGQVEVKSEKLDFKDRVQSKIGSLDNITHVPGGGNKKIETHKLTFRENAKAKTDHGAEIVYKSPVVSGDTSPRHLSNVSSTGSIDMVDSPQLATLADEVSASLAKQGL
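ThS-based fibril read: tau 1 uM final, inducer ODS 30 uM final, 37 C for 15 h, ex 450/em 510 nm.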
BRCT PPI red: qHTS Assay for Inhibitors of BRCT-Phosphoprotein Interaction (Red Fluorophore); Potency, µM (top dose mostly 76.9 µM), most hits filed as inhibitors; 75,000 compounds, 0.03% hits; BRCT-phosphopeptide binding, red fluorescence polarization; Breast cancer type 1 susceptibility protein (Homo sapiens), P38398
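Fluorescence polarization: 100 nM His-tagged BRCA1 BRCT with 100 nM TAMRA-labelled phospho-BACH1 decapeptide, phosphate buffer pH 7.3 with 150 mM NaCl, DTT, 0.01% Tween 20; 12 min RT. Binding inhibition seen as FP decrease.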
Hits are given with their value; [ ] = remark or other dose. Unless noted, calls follow the shape of the dose curve; as a rule, active = well fitted curve in the direction sought with a large enough effect; inconclusive = small, poorly fitted or top-dose-only effect, or another doubt; inactive = no such curve, though single readings can be large; an effect the other way counts as inactive or inconclusive.

Results for O=S(=O)(NCCOC12CC3CC(CC(C3)C1)C2)c1cccc2nsnc12 ?
BRCT PPI green: inactive; YjeE inh: inactive; DNA Pol III inh: inactive; Hsp90 Hop PPI: inactive; Tau fil binding: 16µM; BRCT PPI red: inactive

What do the screens show for `N#CCCN1CCN(C(=S)c2ccc(-c3ccc(Cl)c(Cl)c3)o2)CC1`?
BRCT PPI green: inactive; YjeE inh: inactive; DNA Pol III inh: inactive; Hsp90 Hop PPI: inconclusive; Tau fil binding: 13µM; BRCT PPI red: inactive

Results for CN(C)CCCn1cc(C2=C(c3c[nH]c4ccccc34)C(=O)NC2=O)c2ccccc21 ?
BRCT PPI green: inactive; YjeE inh: inactive; DNA Pol III inh: inactive; Hsp90 Hop PPI: inconclusive; Tau fil binding: 2µM; BRCT PPI red: inactive

What do the screens show for `CC(C)COC(=O)C(C#N)c1nc2ccccc2nc1N1CCN(Cc2ccc3c(c2)OCO3)CC1` (stereo not drawn)?
BRCT PPI green: inactive; YjeE inh: inactive; DNA Pol III inh: inactive; Hsp90 Hop PPI: inactive; Tau fil binding: 2µM; BRCT PPI red: inactive

What do the screens show for `CN1CCN(c2nc3ccccc3nc2C(C#N)C(=O)OC2CCCCC2)CC1` (stereo not drawn)?
BRCT PPI green: inactive; YjeE inh: inactive; DNA Pol III inh: inactive; Hsp90 Hop PPI: inactive; Tau fil binding: 0.63µM; BRCT PPI red: inactive

How did c1ccc(-c2nc(N3CCCCCC3)c3ccccc3n2)nc1 do in these assays?
BRCT PPI green: inactive; YjeE inh: inactive; DNA Pol III inh: inactive; Hsp90 Hop PPI: inconclusive; Tau fil binding: 13µM; BRCT PPI red: inactive

Results for Cc1onc(-c2ccccc2)c1C(=O)Nc1ccc2c(c1)OCO2 ?
BRCT PPI green: inactive; YjeE inh: inactive; DNA Pol III inh: inactive; Hsp90 Hop PPI: inactive; Tau fil binding: 15.8µM; BRCT PPI red: inactive

Results for COc1cc(C2C(C(=O)OC(C)C)=C(C)Nc3[nH]c(=O)[nH]c(=O)c32)ccc1O (stereo not drawn) ?
BRCT PPI green: inactive; YjeE inh: inactive; DNA Pol III inh: inactive; Hsp90 Hop PPI: inconclusive; Tau fil binding: inactive; BRCT PPI red: inactive

What do the screens show for `Cc1noc(C)c1C(=O)N1CCC2(CCCN(C(=O)Nc3cccc(F)c3)C2)CC1`?
BRCT PPI green: inactive; YjeE inh: inactive; DNA Pol III inh: inactive; Hsp90 Hop PPI: inactive; Tau fil binding: inactive; BRCT PPI red: inactive

What do the screens show for `CCc1c(C)sc(NC(=O)c2cc(C)no2)c1C#N`?
BRCT PPI green: inactive; YjeE inh: inactive; DNA Pol III inh: inactive; Hsp90 Hop PPI: inactive; Tau fil binding: inactive; BRCT PPI red: inactive

What do the screens show for `O=C(O)[C@H]1CCCN(CCC=C(c2ccccc2)c2ccccc2)C1`?
BRCT PPI green: inactive; YjeE inh: inactive; DNA Pol III inh: inactive; Hsp90 Hop PPI: inactive; Tau fil binding: inactive; BRCT PPI red: inactive

How did O=C(c1cc2ncc(Br)cn2n1)N1CCN(C(=O)c2ccco2)CC1 do in these assays?
BRCT PPI green: inactive; YjeE inh: inactive; DNA Pol III inh: 25µM; Hsp90 Hop PPI: inactive; Tau fil binding: inactive; BRCT PPI red: inactive

What do the screens show for `CC(C)COC(=O)C(C#N)c1nc2ccccc2nc1N1CCN(Cc2ccccc2)CC1` (stereo not drawn)?
BRCT PPI green: inactive; YjeE inh: inactive; DNA Pol III inh: inactive; Hsp90 Hop PPI: inactive; Tau fil binding: 2µM; BRCT PPI red: inactive

Results for c1ccc(CNc2ncncc2-c2ccoc2)cc1 ?
BRCT PPI green: inactive; YjeE inh: inactive; DNA Pol III inh: inactive; Hsp90 Hop PPI: inactive; Tau fil binding: inactive; BRCT PPI red: inactive

How did CCC(Cl)CC(Cl)C(Cl)C(Cl)C(Cl)C(C)Cl (stereo not drawn) do in these assays?
BRCT PPI green: inactive; YjeE inh: inactive; DNA Pol III inh: inactive; Hsp90 Hop PPI: 31.6µM; Tau fil binding: inactive; BRCT PPI red: inactive

How did O=S(=O)(c1cccc2nsnc12)N1CCCC1 do in these assays?
BRCT PPI green: inactive; YjeE inh: inactive; DNA Pol III inh: inactive; Hsp90 Hop PPI: inactive; Tau fil binding: inactive; BRCT PPI red: inactive

How did O=C(NCCN1CCCC1)c1ccc(-n2c(=O)c(=O)[nH]c3ccccc32)cc1 do in these assays?
BRCT PPI green: inactive; BRCT PPI red: inactive

How did COc1ccc(OC)c(N=c2oc3c(OC)cccc3cc2C(=O)NCc2ccco2)c1 do in these assays?
BRCT PPI green: inactive; YjeE inh: inactive; DNA Pol III inh: inactive; Hsp90 Hop PPI: inactive; Tau fil binding: 0.79µM; BRCT PPI red: inactive

How did CC(=O)N1CCN(c2ccc(NCc3ccc4c(c3)OCO4)cc2)CC1 do in these assays?
BRCT PPI green: inactive; YjeE inh: inactive; DNA Pol III inh: inactive; Hsp90 Hop PPI: inactive; Tau fil binding: inconclusive; BRCT PPI red: inactive

Results for O=S(=O)(c1cccc2nsnc12)N1CCN(c2ncccn2)CC1 ?
BRCT PPI green: inactive; YjeE inh: inactive; DNA Pol III inh: inactive; Hsp90 Hop PPI: inactive; Tau fil binding: inactive; BRCT PPI red: inactive

How did CC(=O)[C@@H]1CC[C@@H]2[C@@H]3C[C@H](C)C4=CC(=O)CC[C@@]4(C)[C@H]3[C@H](O)C[C@]21C do in these assays?
BRCT PPI green: inactive; YjeE inh: inactive; DNA Pol III inh: inactive; Hsp90 Hop PPI: inactive; Tau fil binding: inactive; BRCT PPI red: inactive

How did O=C(Nc1ccc(-c2noc(COc3ccccc3Cl)n2)cc1)c1ccco1 do in these assays?
BRCT PPI green: inactive; YjeE inh: inactive; DNA Pol III inh: inactive; Hsp90 Hop PPI: inactive; Tau fil binding: 3.16µM; BRCT PPI red: inactive

What do the screens show for `CCC(CC)NCc1ccc(OC)cc1OC`?
BRCT PPI green: inactive; YjeE inh: inactive; DNA Pol III inh: inactive; Hsp90 Hop PPI: inactive; Tau fil binding: inactive; BRCT PPI red: inactive

What do the screens show for `COc1ccc(OC)c(NC(=O)CSc2nnc(CNc3ccc(F)cc3)o2)c1`?
BRCT PPI green: inactive; YjeE inh: inactive; DNA Pol III inh: inactive; Hsp90 Hop PPI: inactive; Tau fil binding: inactive; BRCT PPI red: inactive

How did O=C(c1cc2ncc(Br)cn2n1)N1CCOCC1 do in these assays?
BRCT PPI green: inactive; YjeE inh: inactive; DNA Pol III inh: inactive[11.4 µM]; Hsp90 Hop PPI: inactive[11 µM]; Tau fil binding: inactive[11.4 µM]; BRCT PPI red: inactive

Results for COC(=O)c1ccc(NC(=O)N2CCOCC2)cc1 ?
BRCT PPI green: inactive; YjeE inh: inactive; DNA Pol III inh: inactive; Hsp90 Hop PPI: inactive; Tau fil binding: inactive; BRCT PPI red: inactive

What do the screens show for `O=C(O)C(Cl)(c1ccccc1)c1ccccc1`?
BRCT PPI green: inactive[15.4 µM]; YjeE inh: inactive; DNA Pol III inh: inactive[11.4 µM]; Hsp90 Hop PPI: inactive[11 µM]; Tau fil binding: inactive[11.4 µM]; BRCT PPI red: inactive[15.4 µM]

Screening data deposited in PubChem BioAssay by National Center for Advancing Translational Sciences (NCATS).
